The supplement of paper PMC13380429

System: Vero E6 infected with SARS-CoV-2
Test: inhibition of SARS-CoV-2 cytopathic effect; higher = more antiviral protection, active = above 15
Settings: 48 h

Measured: inhibition of SARS-CoV-2 cytopathic effect

CCCCCCCN(CC)CCC[C@@H](O)c1ccc(NS(C)(=O)=O)cc1 (racemic) [ibutilide]
inactive: 1 nM -3.47% | 8.33 nM -2.14% | 100 nM -2.19% | 833.33 nM 0.97% | 10000 nM -2.22%

COC(=O)c1ccc(O)cc1 [methylparaben]
inactive: 1 nM -0.45% | 8.33 nM 0.03% | 100 nM 2.76% | 833.33 nM 1.99% | 10000 nM 2.64%

CC(C)C[C@H](NC(=O)[C@H](CCCCN)NC(=O)[C@H](CCCNC(=N)N)NC(=O)[C@H](C)NC(=O)[C@H](CO)NC(=O)[C@H](CCCCN)NC(=O)[C@H](CCCNC(=N)N)NC(=O)[C@H](C)NC(=O)CNC(=O)[C@@H](NC(=O)[C@H](Cc1ccccc1)NC(=O)CNC(=O)CNC(=O)[C@@H](N)Cc1ccccc1)[C@@H](C)O)C(=O)N[C@@H](C)C(=O)N[C@@H](CC(N)=O)C(=O)N[C@@H](CCC(N)=O)C(=O)O [orphanin-fq]
inactive: 1 nM 1.63% | 8.33 nM -0.61% | 100 nM 0.09% | 833.33 nM 0.66% | 10000 nM 0.4%

CN[C@@H](C)C(=O)N[C@H]1CCCC[C@H]2CC[C@@H](C(=O)N[C@@H](c3ccccc3)c3cn(CCCCc4ccc(CCCCn5cc([C@@H](NC(=O)[C@@H]6CC[C@@H]7CCCC[C@H](NC(=O)[C@H](C)NC)C(=O)N76)c6ccccc6)nn5)cc4)nn3)N2C1=O
inactive: 1 nM -2.38% | 8.33 nM -0.21% | 100 nM -2.09% | 833.33 nM -4.99% | 10000 nM -13.1%

CN1CCCCC1Cn1cc(C(=O)c2cc([N+](=O)[O-])ccc2I)c2ccccc21 (stereo not given)
inactive: 1 nM -0.48% | 8.33 nM 0.44% | 100 nM 0.04% | 833.33 nM -2.69% | 10000 nM 4.92%

CC(C)(C)NCC(O)COc1cccc2[nH]c(=O)[nH]c12 (stereo not given)
inactive: 1 nM -0.75% | 8.33 nM -0.25% | 100 nM -0.12% | 833.33 nM -0.11% | 10000 nM -0.04%

C#Cc1cccc(Nc2ncnc3cc(OCCOC)c(OCCO)cc23)c1
inactive: 1 nM 2.26% | 8.33 nM -0.66% | 100 nM -2.61% | 833.33 nM -4.18% | 10000 nM -8.66%

CC(C)c1cnn2c(NCc3ccccc3)cc(NCCCCCCN)nc12
inactive: 1 nM 2.49% | 8.33 nM -1.33% | 100 nM -2.16% | 833.33 nM 1.83% | 10000 nM -12.8%

O=C(/C=C/c1ccc(O)c(O)c1)c1ccc(O)cc1O [butein]
inactive: 1 nM -0.13% | 8.33 nM 0.3% | 100 nM 1.11% | 833.33 nM 2.97% | 10000 nM 12.1%

COC(=O)/C=C/c1cccc(N(Cc2ccc(-c3ccc(N(C)C)cc3)cc2)C(=O)C2CCCCC2)c1 [fexaramine]
inactive: 1 nM -0.19% | 8.33 nM 0.37% | 100 nM -0.24% | 833.33 nM 2.29% | 10000 nM 1.78%

COc1ccc2[nH]cc(CCNC(C)=O)c2c1 [melatonin]
inactive: 1 nM 2.18% | 8.33 nM 0.84% | 100 nM 2.24% | 833.33 nM 2.42% | 10000 nM -2.74%

COC(=O)C1=C(C)NC(C)=C(C(=O)OCCN2CCN(C(c3ccccc3)c3ccccc3)CC2)C1c1cccc([N+](=O)[O-])c1 (stereo not given) [manidipine]
inactive: 1 nM 1.55% | 8.33 nM 1.19% | 100 nM -0.02% | 833.33 nM 1.16% | 10000 nM -7.15%

N#Cc1c(-c2ccccc2)cc(-c2cc(Br)ccc2O)[nH]c1=O
inactive: 1 nM 0.98% | 8.33 nM 2.69% | 100 nM 3% | 833.33 nM 2.87% | 10000 nM 3.55%

Cc1cc(-c2ncc(CC(=O)Nc3ccc(-c4cnccn4)cn3)cc2C)ccn1
inactive: 1 nM -0.34% | 8.33 nM -0.01% | 100 nM -1.16% | 833.33 nM 1.44% | 10000 nM 2.89%

CN=C(N)NCCC[C@H](N)C(=O)O [L-monomethylarginine]
inactive: 1 nM -0.78% | 8.33 nM -1.38% | 100 nM 0.7% | 833.33 nM 1.39% | 10000 nM -1.85%

CCCN(CCC)C(=O)C(CCC(=O)O)NC(=O)c1ccccc1 (stereo not given) [proglumide]
inactive: 1 nM 2.27% | 8.33 nM -2.46% | 100 nM -0.81% | 833.33 nM 2.34% | 10000 nM -1.09%

Cn1nnc(-c2ccc(-c3ccc(N4C[C@H](COP(=O)(O)O)OC4=O)cc3F)cn2)n1 [tedizolid-phosphate]
inactive: 1 nM -1.65% | 8.33 nM -1.24% | 100 nM -0.65% | 833.33 nM 1.74% | 10000 nM 1.44%

COc1ccc(OC)c2c(=S)c3ccccc3[nH]c12
inactive: 1 nM 2.65% | 8.33 nM 4.64% | 100 nM 1.38% | 833.33 nM 1.44% | 10000 nM 2.75%

O=C(CCc1ccncc1)NNC(=O)N1Cc2ccccc2Oc2ccc(Cl)cc21
inactive: 1 nM 1.3% | 8.33 nM 1.11% | 100 nM 1.69% | 833.33 nM -0.24% | 10000 nM 5.24%

CC(NC(=O)c1ccccc1/N=C/c1c(O)ccc2ccccc12)c1ccccc1 (stereo not given) [sirtinol]
inactive: 1 nM 3.41% | 8.33 nM -0.75% | 100 nM -3.54% | 833.33 nM -2.85% | 10000 nM 0.96%

C[C@@H]1O[C@@H](OC[C@H]2O[C@@H](Oc3c(-c4ccc(O)c(O)c4)oc4cc(O)cc(O)c4c3=O)[C@H](O)[C@@H](O)[C@@H]2O)[C@H](O)[C@H](O)[C@H]1O [rutin]
inactive: 1 nM 1.54% | 8.33 nM 1.59% | 100 nM 5.75% | 833.33 nM 0.96% | 10000 nM -5.92%

CC(C)[C@@H](C)/C=C/[C@@H](C)[C@H]1CC[C@H]2C3=CC=C4C[C@@H](O)CC[C@]4(C)[C@H]3CC[C@]12C [ergosterol]
inactive: 1 nM -3.22% | 8.33 nM 1.48% | 100 nM 0.86% | 833.33 nM 2.74% | 10000 nM 2.85%

CCCCCCCCCCCCCCCCCCO [octadecan-1-ol]
inactive: 1 nM -0.16% | 8.33 nM -0.19% | 100 nM -2.3% | 833.33 nM -2.63% | 10000 nM 2.04%

COC(=O)[C@@]12OC[C@]34[C@H]([C@@H](O)[C@@H]1O)[C@@]1(C)CC(=O)C(O)=C(C)[C@@H]1C[C@H]3OC(=O)[C@H](OC(=O)/C=C(\C)C(C)C)[C@@H]24 [bruceantin]
inactive: 1 nM 1.48% | 8.33 nM 1.92% | 833.33 nM 4.61% | 10000 nM -16.1%
active: 100 nM 26.8%

O=C(NOCC(O)CO)c1cc(Br)c(F)c(F)c1Nc1ccc(I)cc1F (stereo not given)
inactive: 1 nM -0.27% | 8.33 nM -0.08% | 100 nM -8.55% | 833.33 nM -10% | 10000 nM -12.5%

C=C(C)[C@@H]1CC[C@]2(CO)CC[C@]3(C)[C@H](CC[C@@H]4[C@@]5(C)CC[C@H](O)C(C)(C)[C@@H]5CC[C@]43C)[C@@H]12
inactive: 1 nM -5.94% | 8.33 nM -10.1% | 100 nM -7.13% | 833.33 nM -9.2% | 10000 nM -12.6%

CNCC(O)c1ccc(OC(=O)C(C)(C)C)c(OC(=O)C(C)(C)C)c1 (stereo not given) [dipivefrine]
inactive: 1 nM 0.87% | 8.33 nM 3.76% | 100 nM 1.77% | 833.33 nM 1.42% | 10000 nM 0.56%

C[C@@H]1CC[C@@]2(OC1)O[C@H]1C[C@H]3[C@@H]4CC=C5C[C@@H](O)CC[C@]5(C)[C@H]4CC[C@]3(C)[C@H]1[C@@H]2C [diosgenin]
inactive: 1 nM -0.61% | 8.33 nM -0.09% | 100 nM 0.12% | 833.33 nM -2.38% | 10000 nM -1.29%

COc1cc([C@@H]2c3cc4c(cc3[C@@H](O[C@@H]3O[C@@H]5CO[C@@H](C)O[C@H]5[C@H](O)[C@H]3O)[C@H]3COC(=O)[C@H]23)OCO4)cc(OC)c1OP(=O)(O)O [etoposide-phosphate]
inactive: 1 nM -3.4% | 8.33 nM -1.24% | 100 nM -0.75% | 833.33 nM -0.98% | 10000 nM 1.67%

CCS(=O)(=O)N1CCN(c2ccc(Nc3ncc(C(N)=O)c(NC4CC4)n3)cc2)CC1
inactive: 1 nM -1.63% | 8.33 nM -0.99% | 100 nM -2.24% | 833.33 nM 2.08% | 10000 nM -5.53%

C[C@]12CC/C(=N\OCCN)C[C@@H]1C(=O)C[C@@H]1[C@@H]2CC[C@]2(C)C(=O)CC[C@@H]12 [istaroxime]
inactive: 1 nM 2.17% | 8.33 nM -1.67% | 100 nM 1.45% | 833.33 nM 3.86% | 10000 nM 6.93%

Cc1cccc(C)c1NC(=O)C[N+](C)(C)C
inactive: 1 nM -1.32% | 8.33 nM 0.36% | 100 nM 0.02% | 833.33 nM -0.1% | 10000 nM 0.5%

O=C1C(CC[S+]([O-])c2ccccc2)C(=O)N(c2ccccc2)N1c1ccccc1 (stereo not given) [sulfinpyrazone]
inactive: 1 nM 1.22% | 8.33 nM 1.51% | 100 nM -0.06% | 833.33 nM 0.46% | 10000 nM 0.32%

C=C(C)[C@H]1CN[C@H](C(=O)O)[C@H]1CC(=O)O [kainic-acid]
inactive: 1 nM -1.66% | 8.33 nM 0.99% | 100 nM 0.37% | 833.33 nM -1.94% | 10000 nM -0.79%

FC(F)(F)c1ccc(/C=C/c2nc(COc3ccc(CCCCn4ccnn4)cc3)co2)cc1 [mubritinib]
inactive: 1 nM 2.13% | 8.33 nM 1.62% | 100 nM 2.58% | 833.33 nM 3.2% | 10000 nM 1.47%
